Screening results deposited in PubChem BioAssay by National Center for Advancing Translational Sciences (NCATS).
Cycloheximide cs: Cycloheximide Counterscreen for Small Molecule Inhibitors of Shiga Toxin; cell reporter, cycloheximide protein synthesis inhibition counterscreen; max response, %; 12% of 300,000 active; AID 2314, 2010; in the data active means max response mostly above about 13%, no sharp cut-off; inactive means mostly below about 14%; further: read at 38.3 µM for the half of the compounds with a filed dose; 0% is about no effect
RE007 growth inh: qHTS Assay for Inhibitors of the HIV-1 protein Vpr; 0.21% of 360,000 active; S. pombe RE007 Vpr strain, BacTiter-Glo ATP luminescence, 24 h; Potency, µM (top dose mostly 92.2 µM), for inactives: at the highest dose activity change, negative = less growth, usual class: inhibitors; active means well fitted falling curve with a large enough effect; inconclusive means small, poorly fitted or top-dose-only effect; inactive means no such curve, though single readings can be large or run the other way; further: potency means the concentration at half of the fitted maximal effect; on the % scale 0 is the no-effect control and ±100 the full control effect; nearly all actives have a fitted effect of over 50% in size
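Fission yeast strain RE007, carrying one chromosomally integrated HIV-1 vpr copy, was seeded at OD 0.01 in PMG+AL medium with 23 nL pinned compound. After 24 h at 30 °C and 99% humidity, viability was read by BacTiter-Glo luminescence.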
LmPK inhibitor: qHTS Assay for Inhibitors of Leishmania Mexicana Pyruvate Kinase (LmPK). AID 1721, 2009. 0.37% of 290,000 active. purified LmPK, Kinase-Glo ATP luminescence, 1 h. Potency, µM (highest dose often 57.5 µM), inactives show at the highest dose activity change, negative = inhibition, actives largely listed as inhibitors; further: potency means the concentration at half of the fitted maximal effect; on the % scale 0 is the no-effect control and ±100 the full control effect
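In 50 mM imidazole pH 7.2 with 7 mM MgCl2, LmPK (0.1 nM) turned over PEP (0.5 mM) and ADP (0.1 mM) for 1 h at room temperature. Luciferase read-out of ATP.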
FBPA Giardia inh: qHTS Assay for Inhibitors of Fructose-1,6-bisphosphate Aldolase from Giardia Lamblia; A8B2U2; purified Giardia FBPA; Potency, µM (titrated, usually from 59.6 µM), inactives show at the top dose activity, negative = inhibition, actives largely listed as inhibitors; 0.71% of 290,000 active; AID 2451, 2010; further: potency means the concentration at half of the fitted maximal effect; on the % scale 0 is the no-effect control and ±100 the full control effect; nearly all actives have a fitted effect of over 55% in size
Target sequence (A8B2U2 whole entry, looked up): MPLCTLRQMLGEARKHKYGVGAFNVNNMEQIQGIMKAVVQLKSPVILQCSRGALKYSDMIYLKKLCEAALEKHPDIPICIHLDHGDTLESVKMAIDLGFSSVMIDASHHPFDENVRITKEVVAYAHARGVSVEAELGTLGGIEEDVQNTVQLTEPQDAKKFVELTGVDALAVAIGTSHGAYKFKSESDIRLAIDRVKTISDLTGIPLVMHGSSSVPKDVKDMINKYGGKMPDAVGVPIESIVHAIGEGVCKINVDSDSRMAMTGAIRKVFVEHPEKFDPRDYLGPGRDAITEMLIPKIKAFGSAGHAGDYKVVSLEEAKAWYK
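Giardia FBPA (40 nM reagent) was preincubated 10 min at RT with compound (up to 57.5 uM final), then substrate plus GAPDH/TPI/NAD/arsenate coupling system with diaphorase/resazurin was added; resorufin fluorescence (525/598 nm) was read after 20 min.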
Tb PYK inh: qHTS of Trypanosoma Brucei Inhibitors. 0.12% of 410,000 active. Potency, µM (top dose mostly 76.8 µM), without a hit: at the top dose activity, negative = inhibition, most hits filed as inhibitors. TbPYK enzyme, Kinase-Glo Plus ATP luminescence, 45 min; further: potency means the concentration at half of the fitted maximal effect; on the % scale 0 is the no-effect control and ±100 the full control effect; nearly all actives have a fitted effect of over 50% in size
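Enzyme and substrate buffer are dispensed first and compound is pin-transferred. ADP at 130 uM final then starts the reaction, which runs 45 min at room temperature. Detection reagent is added for 10 min before luminescence is imaged.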
Shiga toxin inh: A qHTS for Small Molecule Inhibitors of Shiga Toxin; Vero cells, Shiga toxin protein synthesis inhibition reporter; inhibition, % at 38.7 µM; 9.2% of 290,000 active; AID 2315, 2010; in the data active means inhibition mostly above about 28%, no sharp cut-off; inactive means mostly below about 43%; further: 0% is about no effect
Starred values were filed as active, the others as inactive; ? = inconclusive; / = no result given; [ ] = another dose, or the depositor's remark. This excerpt belongs to a sample that is enriched for hits. Unless noted, the call rests on the fitted dose curve; in most records, active means well fitted curve in the direction sought with a large enough effect; inconclusive means small, poorly fitted or top-dose-only effect, or another doubt; inactive means no such curve, though single readings can be large; an effect the other way counts as inactive or inconclusive.

SMILES	Cycloheximide cs	RE007 growth inh	LmPK inhibitor	FBPA Giardia inh	Tb PYK inh	Shiga toxin inh
Nn1c(SCC(=O)Nc2ccccc2F)nnc1-c1cccnc1	-4	18%	0%	1%	-7%	-2
CCOc1ccc(CNC(=O)c2ccc(-c3nc(CS(=O)(=O)c4ccccc4)c(C)o3)cc2)cc1	/	/	/	/	-6%	/
COc1ccc(-c2nc(C)c(CCNC(=O)C(=O)Nc3ccccc3F)s2)cc1	/	/	/	/	-9%	/
Cc1cccc(-c2nc(C)c(CCNC(=O)C(=O)Nc3ccc(C)c(C)c3)s2)c1	/	/	/	/	4%	/
COc1ccc(-c2cc3nc(C)cc(C)n3n2)cc1	35*	-14%	-17%	-24%	4%	48*
COc1ccc(C)cc1Nc1n[n+](-c2ccccc2)c(-c2ccc(N(C)C)cc2)s1	2	-7%	1%	-16%	-9%	12
O=C(CSc1nnnn1-c1ccccc1)c1ccc(O)cc1O	14*	8%	2%	8%	0%	50
c1cncc(CSc2ccc(-c3cccs3)nn2)c1	26*	9%	2%	-2%	-3%	44*
COc1cc(C(=O)O/N=C2/C=CC(=O)C(C)=C2C)cc(OC)c1OC	-3	5%	0%	4µM*	0%	-1
c1ccc(-c2cnc(-c3ccccc3)nc2)cc1	69*	4%	?	4%	-1%	88*
Cc1ccc(C2CC2c2n[nH]c(=S)n2-c2ccc(C)cc2)cc1 (configuration not stated)	9	-9%	11µM*	4%	?	-6
Cc1cc(C)cc(N2C(=O)CC(Sc3nnnn3-c3ccccc3)C2=O)c1 (configuration not stated)	18	-17%	-5%	/	-15%	2
CCc1ccc(Nc2nc(C)cc(C)n2)cc1	53*	-3%	-1%	?	1%	52*
O=C(CCCC(=O)N1CCN(c2ccccc2F)CC1)N1CCN(c2ccccc2F)CC1	4	-1%	2%	0%	-6%	-15
O=C(CCc1nc2ccccc2s1)OCc1ccccc1	-1	-20%	-5%	-4%	3%	20
COc1ccccc1C(=O)NNC(=O)c1ccc(C)cc1	20*	-18%	-2%	3%	2%	32
COCCNC(=O)/C(C#N)=C/c1ccc(C(=O)O)cc1	-3	12%	-2%	2%	6%	-14
CCc1ccc(NS(=O)(=O)c2ccc3[nH]cc(C(=O)NCC4CCCO4)c(=O)c3c2)cc1 (configuration not stated)	27*	-9%	5%	-5%	-2%	128
CCOC(=O)C1CCCN(c2nc3ccccc3nc2C(C#N)C(=O)OCCOC)C1 (configuration not stated)	-1	5%	8%	-23%	6%	-6
CN(C)CCC(=O)c1ccc2c(c1)OCO2	24*	11µM*	1%	-2%	-12%	13
CCCn1c(SCC(=O)Nc2ccc3c(c2)CCC3)n[nH]c1=O	8	11%	-1%	-2%	-3%	3
COc1cccc(OCc2nc(-c3ccc(Br)o3)no2)c1	28*	22%	3%	-2%	3%	48
CCOC(=O)c1c(C)[nH]c(C)c1S(=O)(=O)N(C)CC(=O)N1CCN(c2cccc(Cl)c2)CC1	/	/	/	/	-2%	/
CCN(C(=O)COC(=O)c1cccc(NS(=O)(=O)c2ccc(F)c(F)c2)c1)C1CCS(=O)(=O)C1 (configuration not stated)	-2	/	6%	0%	/	-5
CC(C)(C)c1ccc(-c2nc(C#N)c(NCc3ccncc3)o2)cc1	57*	-8%	2%	-25%	1%	91*
SMILES	Cycloheximide cs	RE007 growth inh	LmPK inhibitor	FBPA Giardia inh	Tb PYK inh	Shiga toxin inh
Cc1nnc(NC(=O)c2ccc3ccccc3c2)s1	31*	-3%	1%	/	0%	74*
CC(NC(=O)c1cc(COc2cccc(C(F)(F)F)c2)on1)c1nccs1 (configuration not stated)	43*	26%	-13%	/	4%	57*
CC(Sc1nnnn1C)C(=O)Nc1cc(S(=O)(=O)N2CCCCC2)ccc1Cl (configuration not stated)	/	1%	/	/	-2%	/
Cc1ccc(NC(=O)n2ccc(-c3ccc(-n4ccnc4)cc3)n2)cc1	40*	20%	0%	2%	0%	85*
CCC(C(=O)NCCc1ccc(Cl)cc1)n1ccc2cc(S(=O)(=O)N3CCCCC3)ccc21 (configuration not stated)	/	/	/	/	-1%	/
CC1=C(C(=O)O)N2C(=O)C(NC(=O)C(N)C3=CCC=CC3)C2SC1 (configuration not stated)	/	/	/	7.9µM*	/	/
COc1ccccc1NC(=O)c1cc(N)cc(C(=O)Nc2ccccc2OC)c1	/	-2%	/	/	3%	/
COc1cc(/C=C/C(=O)OCC(=O)Nc2cc(S(=O)(=O)N(C)C)ccc2Cl)ccc1O	10	-27%	4%	-12%	-1%	22
CCOC(=O)c1c(C)oc2nc(C)nc(N3CCN(c4cccc(C(F)(F)F)c4)CC3)c12	/	/	/	/	-6%	/
O=c1[nH]c(N/N=C\c2ccc(F)cc2)nc2ccccc12	34*	-6%	-1%	-5%	-6%	80*
O=C(CCc1ccc(S(=O)(=O)N2CCOCC2)cc1)OCc1nc2ccccc2s1	73*	-5%	2%	1%	1%	109*
O=C1CN(C(=O)COc2ccc(Br)cc2)c2ccccc2N1	-1	-9%	-1%	0%	4%	4
COc1ccc(Nc2nnc(Cc3ccc(Cl)cc3)c(=O)[nH]2)c(OC)c1	3	1%	-2%	-3%	1%	-5
CCc1c(C)nc2ncnn2c1Nc1ccc(C(C)=O)cc1	46*	8%	3%	4%	1%	109*
COc1cc(NC(=O)c2c(C)nn(-c3ccc(F)cc3)c2-n2cccc2)cc(OC)c1	/	/	/	/	-4%	/
Cc1ccccc1N1C(=O)NC(=O)/C(=C\c2cnn(-c3ccccc3)c2)C1=O	24*	2%	-1%	-4%	?	56*
CN(C)c1ccc(CNC(=O)c2ccccc2NC(=O)c2nsc3ccccc23)cc1	/	/	/	/	-13%	/
O=C(c1cn(-c2ccc(Cl)c(Cl)c2)nn1)C1CC1	37*	4%	-1%	2%	-1%	51*
N#Cc1c(N)sc2c1CCCCCC2	-8	-10%	-1%	-18%	-17%	-13
Cc1ccc(-c2cc(C(=O)O)c3cc(Br)ccc3n2)s1	23*	-18%	-7%	-12%	6%	42*
COc1cccc(/C=N/NC(=O)NC23CC4CC(CC(C4)C2)C3)c1O	/	0%	/	/	-2%	/
Cc1nc(Cc2nnc(SCC(=O)N3c4ccccc4NC(=O)C3(C)C)o2)cs1	/	11%	/	/	-1%	/
Cc1cccc(NCc2cccc3ccccc23)n1	41*	-16%	0%	0%	3%	54
